Inconclusive results are not listed. Activity calls are given as the source filed them. The calls were made as follows: active = hit-call score of the fitted dose curve at least 0.9, where 1 is the maximum; inconclusive = response in the unintended direction; inactive = score below 0.9.

Sequence of human Matrix Metalloproteinase-2 (MMP2), MMP2 (gene 4313) (P08253 whole entry, looked up): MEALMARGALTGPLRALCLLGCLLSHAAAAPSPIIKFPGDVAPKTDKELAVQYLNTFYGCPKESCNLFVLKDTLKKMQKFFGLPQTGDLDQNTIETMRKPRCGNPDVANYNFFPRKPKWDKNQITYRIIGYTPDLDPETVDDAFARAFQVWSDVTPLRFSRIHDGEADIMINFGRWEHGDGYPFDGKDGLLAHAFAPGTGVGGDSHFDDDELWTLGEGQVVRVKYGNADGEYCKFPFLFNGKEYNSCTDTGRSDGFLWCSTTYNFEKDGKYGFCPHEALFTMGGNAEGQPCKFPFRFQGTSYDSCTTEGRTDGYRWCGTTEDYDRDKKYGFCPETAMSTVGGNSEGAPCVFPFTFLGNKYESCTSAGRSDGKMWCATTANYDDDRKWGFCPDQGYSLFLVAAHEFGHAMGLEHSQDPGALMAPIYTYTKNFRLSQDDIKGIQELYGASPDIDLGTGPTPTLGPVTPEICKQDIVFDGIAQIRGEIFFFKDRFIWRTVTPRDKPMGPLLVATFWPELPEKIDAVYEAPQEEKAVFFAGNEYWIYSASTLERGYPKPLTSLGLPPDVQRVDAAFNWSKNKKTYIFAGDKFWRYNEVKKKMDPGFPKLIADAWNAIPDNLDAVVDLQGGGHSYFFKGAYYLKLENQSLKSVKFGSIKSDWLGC

The target of one assay is Collagenase 3 (Homo sapiens) (UniProt P45452). The experiment in a line: NVS_ENZ_hMMP13: NovaScreen (NVS) Enzymatic Assay for human Matrix Metalloproteinase-13 (MMP13) (AID 2283182). In outline:
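Recombinant MMP13 cleaving fluorescent substrate, cell-free, measured 1 h after dosing. Primary duplicate screen at 25 uM; actives tested in concentration-response up to 50 uM; loss of signal relative to DMSO.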
On to `CN[C@H]1CC[C@@H](c2ccc(Cl)c(Cl)c2)c2ccc(S(N)(=O)=O)cc21`, for which the AC50 was 2.36 µM (active). The same measure, in the same setting: the value for `Cc1nc(-c2ccc3c(c2)CCN(CCC2CCC(NC(=O)/C=C/c4ccc(F)cc4)CC2)CC3)no1` (stereo not given) was 5.67 µM (active). Same read-out and setting: the value for `CC1=C(/C=C/C(C)=C/C=C/C(C)=C/CO)C(C)(C)CCC1` was 18.2 µM (active).

In the case of `c1cc(-c2ccncc2)ccn1`, the result was inactive. Regarding `Cc1cccc([N+](=O)[O-])c1C`, the AC50 was 2.06 µM (active). On to `COCCOC[C@H](CC1(C(=O)NC2CCC(C(=O)O)CC2)CCCC1)C(=O)Oc1ccc2c(c1)CCC2` (stereo not given in full), for which the AC50 was 17.3 µM (active). For the compound `CN1CCN(Cc2cc(-c3ccc4[nH]c(=O)oc4c3)co2)[C@@H](c2ccc(F)cc2)C1`, the AC50 is 7.74 µM (active).

The next assay deals with human Matrix Metalloproteinase-2 (MMP2), MMP2 (gene 4313) (UniProt P08253). In words: NVS_ENZ_hMMP2: NovaScreen (NVS) Enzymatic Assay for human Matrix Metalloproteinase-2 (MMP2) (AID 2283184). The essentials:
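Compounds first screened in duplicate at a single 25 uM, with actives followed up in concentration series. Recombinant human MMP2 cleaves a fluorogenic substrate; fluorescence taken at 1 h, inhibition fitted relative to DMSO.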
As to `Cc1nc(C)nc(N2C[C@@H](C)N(c3ccnc([C@@H](C)O)n3)[C@@H](C)C2)n1`, the AC50 was 7.26 µM (active). For `C[Si]1(C)O[Si](C)(C)O[Si](C)(C)O[Si](C)(C)O1`, the result was inactive.

For `Cc1nc(-c2ccc3c(c2)CCN(CCC2CCC(NC(=O)/C=C/c4ccc(F)cc4)CC2)CC3)no1` (stereo not given), the AC50 is 13.7 µM (active). On the same count and under the same terms, in the case of `COCCOC[C@H](CC1(C(=O)NC2CCC(C(=O)O)CC2)CCCC1)C(=O)Oc1ccc2c(c1)CCC2` (stereo not given in full) it was 19.8 µM (active). Turning to `Cc1ccc2ncccc2c1`, the call was inactive.

The target in the next assay is human Matrix Metalloproteinase-3 (MMP3), MMP3 (gene 4314) (UniProt P08254). The experiment in a line: NVS_ENZ_hMMP3: NovaScreen (NVS) Enzymatic Assay for human Matrix Metalloproteinase-3 (MMP3) (AID 2283185). The essentials: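 Fluorescent substrate turnover by recombinant MMP3 read after 1 h, signal loss scored against DMSO. Compounds first run in duplicate at 25 uM single dose, then actives confirmed by concentration series.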
Sequence of human Matrix Metalloproteinase-3 (MMP3), MMP3 (gene 4314) (P08254 whole entry, looked up): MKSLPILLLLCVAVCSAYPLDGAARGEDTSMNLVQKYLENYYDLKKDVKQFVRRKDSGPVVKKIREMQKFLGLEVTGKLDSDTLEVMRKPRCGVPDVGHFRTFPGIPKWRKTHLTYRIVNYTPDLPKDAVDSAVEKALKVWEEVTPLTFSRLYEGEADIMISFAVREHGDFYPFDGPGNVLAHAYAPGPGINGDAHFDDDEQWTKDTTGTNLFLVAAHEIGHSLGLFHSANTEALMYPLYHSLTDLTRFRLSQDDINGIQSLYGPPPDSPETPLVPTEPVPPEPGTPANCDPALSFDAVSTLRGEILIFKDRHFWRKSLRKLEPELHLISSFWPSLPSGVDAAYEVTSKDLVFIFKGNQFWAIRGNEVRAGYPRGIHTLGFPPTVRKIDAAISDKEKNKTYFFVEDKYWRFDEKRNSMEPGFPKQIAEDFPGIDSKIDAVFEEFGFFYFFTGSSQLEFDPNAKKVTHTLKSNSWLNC
On to `NCC1(Cc2noc(=O)[nH]2)CCCCC1`, for which the compound was classed as inactive. Same read-out and setting: in the case of `CN[C@H]1CC[C@@H](c2ccc(Cl)c(Cl)c2)c2ccc(S(N)(=O)=O)cc21` it was “inactive”. Turning to `Nc1ccc2c(c1)C(=O)c1ccccc1C2=O`, the concentration at half-maximal activity (AC50) is 31.6 µM (active).

As to `CNC(=O)[C@H]1O[C@@H](n2cnc3c(NCc4cc(Cl)ccc4OCc4cc(C)no4)ncnc32)[C@H](O)[C@@H]1N`, the result was inactive. As for `COc1cc(S(=O)(=O)O)c(C)cc1N=Nc1c(O)ccc2cc(S(=O)(=O)O)ccc12`, the AC50 is 19.2 µM (active). Consider `C[Si]1(C)O[Si](C)(C)O[Si](C)(C)O[Si](C)(C)O1`, for which the call was inactive.

As for `Cc1nc(-c2ccc3c(c2)CCN(CCC2CCC(NC(=O)/C=C/c4ccc(F)cc4)CC2)CC3)no1` (stereo not given), the AC50 is 16.6 µM (active). For `CN1CCN(Cc2cc(-c3ccc4[nH]c(=O)oc4c3)co2)[C@@H](c2ccc(F)cc2)C1`, the compound was called inactive.
